Source: PubChem BioAssay (National Center for Advancing Translational Sciences (NCATS))
Vif-A3F inh = inhibitors of Vif-A3F interaction; actives 0.2% (n = 390,000); AID 602313; HeLa A3F-eYFP + Vif (tagged APOBEC3F with the HIV-1 protein that degrades it), YFP fluorescence increase; Potency, µM (titrated, usually from 46.1 µM), for inactives: at the top dose activity, negative = active; also: potency is read from the fitted curve at half-maximal effect; % of control where 0% means no effect; nearly all actives have a fitted effect of over 65% in size
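Fluorescence increase (Ex 488/Em 500-530) after overnight compound treatment at 37 deg C flags inhibition of Vif-driven A3F-eYFP loss in stable HeLa A3F-eYFP/Vif cells seeded overnight beforehand.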
IL-1B inflam inh = inhibitors of inflammasome signaling (IL-1 beta secretion); THP-1 LPS/ATP IL-1B secretion, AlphaLISA, 16 h; hits give low values; activity change, % at 57.5 µM; actives 4.7% (n = 360,000); AID 743279; in the data active = activity change below about -50%; inconclusive = mostly about -30% to -49%; also: % is scaled to controls: 0 for no effect and ±100 for the full control effect
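Secreted IL-1B measured by AlphaLISA bead assay after 16 h compound exposure of THP-1 cells; compounds (final up to 57.5 uM) added 1 h before LPS (250 ng/mL) and ATP (1.25 mM) stimulation; lower signal means less secretion.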
Giardia killer = Giardia lamblia killing | activity change, % at 7.66 µM, hits read low | Giardia lamblia trophozoite viability | actives 0.15% (n = 340,000); in the data active = activity change below about -80%; inconclusive = between about -30% and that limit;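 also: parasites exposed to compound for two days anaerobically before the ATP read; % is scaled to controls: 0 for no effect and ±100 for the full control effect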
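ATP-content bioluminescence gauges trophozoite survival. Cells (100/well) receive compound and incubate anaerobically for 48 hrs at 37 deg C; detection reagent follows for 15-30 min at room temperature.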
SW480 rerep = DNA re-replication induction in SW480 cells; SW480 DNA re-replication, Hoechst DNA content imaging, 48 h; Potency, µM (top dose mostly 46.1 µM), for the others: at the highest dose re-replication activation, actives largely listed as activators; actives 1.8% (n = 340,000); also: potency is read from the fitted curve at half-maximal effect; % of control where 0% means no effect; nearly all actives have a fitted effect of over 55% in size
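250 cells/well; 23 nL cpd via pin tool; 48 hr, 37 C, 5% CO2; Hoechst 40 min; imager read of total nuclear intensity, ex 405/em 500-530 nm.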
Vif-A3G inh = Vif-A3G binding inhibition. HeLa A3G-eYFP + Vif (tagged APOBEC3G with the HIV-1 protein that degrades it), YFP fluorescence, overnight. Q9HC16. Potency, µM (titrated, usually from 46.1 µM), without a hit: at the highest dose activity, negative = active, usual class: inhibitors. actives 0.076% (n = 410,000); also: potency is read from the fitted curve at half-maximal effect; % is scaled to controls: 0 for no effect and ±100 for the full control effect; nearly all actives have a fitted effect of over 60% in size
Target sequence (Q9HC16 whole entry, looked up): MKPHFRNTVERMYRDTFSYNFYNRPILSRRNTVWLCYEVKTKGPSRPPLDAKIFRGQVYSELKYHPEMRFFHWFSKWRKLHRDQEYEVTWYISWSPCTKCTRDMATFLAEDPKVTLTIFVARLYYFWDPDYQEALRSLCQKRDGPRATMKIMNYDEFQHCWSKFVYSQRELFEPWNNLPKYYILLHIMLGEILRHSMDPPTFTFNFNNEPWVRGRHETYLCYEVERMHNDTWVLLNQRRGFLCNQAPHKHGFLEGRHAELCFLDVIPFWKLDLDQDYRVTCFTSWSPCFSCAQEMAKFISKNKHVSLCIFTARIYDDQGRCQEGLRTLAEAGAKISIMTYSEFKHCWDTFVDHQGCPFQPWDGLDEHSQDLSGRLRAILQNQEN
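Read-out is eYFP fluorescence (Ex 488/Em 500-530) from Vif-expressing HeLa A3G-eYFP cells; more signal means A3G escaped Vif-mediated degradation. Cells plated overnight, compound pinned in, incubated overnight at 37 deg C.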
MCF10A rerep = induces DNA re-replication in MCF 10a normal breast cells. MCF 10A DNA re-replication, Hoechst nuclear intensity, 48 h. Potency, µM (titrated, usually from 46.1 µM), for the others: at the top dose activity, positive = re-replication, actives largely listed as activators. actives 2.9% (n = 350,000). AID 624296; also: potency is read from the fitted curve at half-maximal effect; % of control where 0% means no effect; nearly all actives have a fitted effect of over 50% in size
The depositor's hits bear a star; [ ] = remark or other dose. Only some compounds are listed: those with a hit (about 6.9% of all), similar ones and a draw of the others. Unless noted, calls follow the shape of the dose curve; as a rule, active = well fitted curve in the direction sought with a large enough effect; inconclusive = small, poorly fitted or top-dose-only effect, or another doubt; inactive = no such curve, though single readings can be large; an effect the other way counts as inactive or inconclusive.

What do the screens show for `C/C(=N\Nc1nc2ccccc2[nH]1)c1ccc(Cl)s1`?
Vif-A3F inh: 1%; IL-1B inflam inh: -97*; Giardia killer: 0; SW480 rerep: 1%; Vif-A3G inh: -20%; MCF10A rerep: inconclusive

What do the screens show for `CC1CCN(C(=O)Cn2c(=O)n(CCCCCC(=O)NCc3ccccc3Cl)c(=O)c3sccc32)CC1`?
Vif-A3F inh: -1%; Vif-A3G inh: 3%

How did Cc1ccc(S(=O)(=O)N(CC(=O)N/N=C/c2cccc(Cl)c2)c2cccc3cccnc23)cc1 do in these assays?
Vif-A3F inh: -2%; IL-1B inflam inh: 45; Giardia killer: -10; SW480 rerep: 16µM*; Vif-A3G inh: -2%; MCF10A rerep: inconclusive

Results for S=C(NCc1ccc(Cl)cc1)NC1CCN(Cc2ccccc2)CC1 ?
Vif-A3F inh: 2%; IL-1B inflam inh: -92*; Giardia killer: 2; SW480 rerep: 16µM*; Vif-A3G inh: 1%; MCF10A rerep: inconclusive

How did O=C(OCC1CCCO1)c1ccc2c(c1)N(Cc1c(F)cccc1Cl)C(=O)c1ccccc1S2(=O)=O (centres undefined) do in these assays?
Vif-A3F inh: 1%; Vif-A3G inh: -3%

What do the screens show for `CCOC(=O)c1nc2cc3n(c(C)c-2c1C)C(C)C(CC)=C3C` (centres undefined)?
Vif-A3F inh: -25%; IL-1B inflam inh: -73*; Giardia killer: -2; SW480 rerep: -1%; Vif-A3G inh: 4%; MCF10A rerep: -2%

How did CCOC(=O)C1(Cc2cccc(F)c2)CCN(Cc2nc(CC)[nH]c2C)CC1 do in these assays?
Vif-A3F inh: inconclusive; IL-1B inflam inh: -55*; Giardia killer: 8; SW480 rerep: 5.8µM*; Vif-A3G inh: 0%; MCF10A rerep: 13µM*

How did O=C(Cc1cccs1)NCCSc1c(-c2ccc(Cl)cc2)[nH]c2ccccc12 do in these assays?
Vif-A3F inh: -3%; IL-1B inflam inh: -17; Giardia killer: -13; SW480 rerep: inconclusive; Vif-A3G inh: -11%; MCF10A rerep: 21µM*

What do the screens show for `C#Cc1ccc([C@H]2C=C(C(=O)Nc3ccccc3)O[C@@H](OCc3ccc(CO)cc3)C2)cc1`?
Vif-A3F inh: -1%; IL-1B inflam inh: -57*; Giardia killer: 34; SW480 rerep: 28%; Vif-A3G inh: -12%; MCF10A rerep: inconclusive

What do the screens show for `COc1ccc(-c2nnc(SCC(=O)NCCc3ccc(OC)c(OC)c3)nc2-c2ccc(OC)cc2)cc1`?
Vif-A3F inh: -4%; Vif-A3G inh: -5%

What do the screens show for `O=C(Cn1cnc2c(cnn2-c2ccc(F)cc2)c1=O)NCc1ccco1`?
Vif-A3F inh: -1%; IL-1B inflam inh: 39; Giardia killer: -1; SW480 rerep: inconclusive; Vif-A3G inh: inconclusive; MCF10A rerep: 15µM*

What do the screens show for `C[n+]1cccc(Br)c1`?
Vif-A3G inh: 2%

How did CCc1ccc(NC(=O)CN2C(=O)c3ccccc3Sc3ccc(C(=O)N4CCCC4)cc32)cc1 do in these assays?
Vif-A3F inh: -4%; Vif-A3G inh: -7%

How did CNC(=S)N1N=C(c2cccs2)CC1c1ccc(F)cc1 (centres undefined) do in these assays?
Vif-A3F inh: -10%; IL-1B inflam inh: -51*; Giardia killer: 29; SW480 rerep: -1%; Vif-A3G inh: -24%; MCF10A rerep: 14%

Results for Cc1ccnc2cc(Cl)c(Cl)cc12 ?
Vif-A3G inh: -2%

What do the screens show for `CCCc1ccc(OCC(=O)Nc2sc3c(c2C(=O)OCC)CCC(C(C)(C)C)C3)cc1` (centres undefined)?
Vif-A3F inh: 3%; Vif-A3G inh: 1%

How did CCc1ccc(-n2nc(CO)c(C(=O)NCCCc3ccccc3)n2)cc1 do in these assays?
Vif-A3F inh: -4%; Vif-A3G inh: -1%

How did Cc1ccc(NC(=O)C2CCCN(S(=O)(=O)c3ccc4c(c3)CCCC(=O)N4)C2)cc1Cl (centres undefined) do in these assays?
Vif-A3F inh: 10%; Vif-A3G inh: 4%

How did COc1ccc(-c2nc(CCl)cs2)cc1 do in these assays?
Vif-A3F inh: 2%; IL-1B inflam inh: 0; Giardia killer: 9; SW480 rerep: -5%; Vif-A3G inh: 2%; MCF10A rerep: inconclusive

What do the screens show for `COc1ccc(OC)c(C(=O)/C=C/c2cccnc2)c1`?
Vif-A3F inh: 8%; IL-1B inflam inh: -98*; Giardia killer: 16; SW480 rerep: 21µM*; Vif-A3G inh: -30%; MCF10A rerep: 12µM*

How did CCOC(=O)CCc1c(C)c2ccc(O)cc2oc1=O do in these assays?
Vif-A3F inh: 4%; IL-1B inflam inh: 62; Giardia killer: 13; SW480 rerep: -2%; Vif-A3G inh: -2%; MCF10A rerep: -11%

What do the screens show for `O=C(Oc1cccc2cccnc12)c1cccc([N+](=O)[O-])c1`?
Vif-A3F inh: 0%; IL-1B inflam inh: -99*; Giardia killer: -3; SW480 rerep: inconclusive; Vif-A3G inh: -22%; MCF10A rerep: inconclusive

Results for CCCCN(C(=O)CSc1nnc(Nc2ccc(C)c(C)c2)s1)c1c(N)n(Cc2ccccc2)c(=O)[nH]c1=O ?
Vif-A3F inh: 6%; IL-1B inflam inh: -77*; Giardia killer: -21; SW480 rerep: inconclusive; Vif-A3G inh: -5%; MCF10A rerep: inconclusive

How did COC(=O)C1C2CC3c4[nH]c5cc(OC)ccc5c4CCN3CC2CC(O)C1OC (centres undefined) do in these assays?
Vif-A3F inh: inconclusive; IL-1B inflam inh: 2; Giardia killer: -20; SW480 rerep: -2%; Vif-A3G inh: -6%; MCF10A rerep: -4%

Results for CCCCn1c(=O)c2oc3ccccc3c2n(Cc2ccccc2C)c1=O ?
Vif-A3F inh: 11%; Vif-A3G inh: -12%

How did O=C(Nc1ccc(S(=O)(=O)N2CCOCC2)cc1)c1ccc([N+](=O)[O-])s1 do in these assays?
Vif-A3F inh: 3%; IL-1B inflam inh: 31; Giardia killer: inconclusive; SW480 rerep: inactive; Vif-A3G inh: -28%; MCF10A rerep: 13µM*

What do the screens show for `Cc1ccc(-n2c(Cc3ccccc3)nnc2SCc2nc(-c3cccs3)no2)cc1C`?
Vif-A3F inh: 0%; Vif-A3G inh: -7%
